# Assay outcomes: PubChem BioAssay, National Center for Advancing Translational Sciences (NCATS)
# Only some compounds are listed: those with a hit (about 1.4% of all), similar ones and a draw of the others.
# RXFP1 agonist: RXFP1 (human) receptor agonism; 0.3% of 370,000 active; HEK293T-RXFP1 cAMP TR-FRET, 30 min; response scale: percent of porcine relaxin response, buffer zero; AID 2676; Potency, µM (highest dose often 57.5 µM), inactives show at the highest dose activation, most hits filed as activators; note: potency is the fitted concentration of half-maximal effect; % is set by controls: 0 for no effect and ±100 for the full control effect; nearly all actives have a fitted effect of over 60% in size
# Target sequence (Q9HBX9 whole entry, looked up): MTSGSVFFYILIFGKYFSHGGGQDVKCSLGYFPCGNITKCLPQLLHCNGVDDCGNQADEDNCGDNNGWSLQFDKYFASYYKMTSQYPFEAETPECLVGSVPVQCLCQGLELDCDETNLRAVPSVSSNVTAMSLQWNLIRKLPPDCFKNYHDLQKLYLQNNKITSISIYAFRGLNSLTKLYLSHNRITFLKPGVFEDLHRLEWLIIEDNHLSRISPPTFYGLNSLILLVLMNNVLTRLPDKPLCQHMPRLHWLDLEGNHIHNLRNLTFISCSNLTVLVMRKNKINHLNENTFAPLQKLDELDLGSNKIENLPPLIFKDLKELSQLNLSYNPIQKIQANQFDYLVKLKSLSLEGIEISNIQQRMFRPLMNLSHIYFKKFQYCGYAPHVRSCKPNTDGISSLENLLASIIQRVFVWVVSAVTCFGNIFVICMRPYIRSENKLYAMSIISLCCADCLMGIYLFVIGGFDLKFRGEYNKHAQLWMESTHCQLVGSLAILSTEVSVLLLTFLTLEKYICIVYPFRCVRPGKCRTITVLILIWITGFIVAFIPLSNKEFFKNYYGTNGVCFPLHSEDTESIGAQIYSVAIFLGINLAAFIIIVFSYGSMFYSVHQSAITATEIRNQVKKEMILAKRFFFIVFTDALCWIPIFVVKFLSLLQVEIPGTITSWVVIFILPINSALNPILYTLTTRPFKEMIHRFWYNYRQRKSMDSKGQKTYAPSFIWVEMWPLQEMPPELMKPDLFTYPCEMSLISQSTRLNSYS
#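 HEK293 cells stably expressing RXFP1, treated 30 min at 37C with compounds plus PDE4 inhibitor Ro 20174; cAMP measured by HTRF TR-FRET. Normalized to buffer and 29 nM porcine relaxin; EC50 by Hill fit.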
# PTHR1 ag: agonists of human PTHR1 parathyroid hormone receptor; 0.075% of 410,000 active; Potency, µM (doses to about 115 µM), for the others: top-dose activation, most hits filed as activators; HEK293 GP2 PTHR1 cells, GloSensor cAMP luminescence, 1 h; Q03431; AID 743266; note: potency is the fitted concentration of half-maximal effect; nearly all actives have a fitted effect of over 55% in size
#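 HEK-293-derived GP2 cells expressing PTHR1 and a GloSensor cAMP reporter, 3,000/well, plated overnight, given luciferin plus IBMX (each 0.5 mM as added) for 1 h at 37 °C, then compound for 1 h at 37 °C. Luminescence was read after 15 min at room temperature.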
# Glioma ERSR ind: induces the endoplasmic reticulum stress response in human glioma cells. U87-MG GRP78 promoter luciferase reporter, 16 h. Potency, µM, without a hit: at the top dose activation, most hits filed as activators. 0.02% of 420,000 active. AID 602332; note: potency is the fitted concentration of half-maximal effect; series mostly up to about 76 µM; % of control where 0% means no effect; nearly all actives have a fitted effect of over 35% in size
#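 ERSR induction read as luciferase luminescence (Bright-Glo, 10 min at room temperature) in stably transfected human U87-MG glioma cells exposed to compounds for 16 h, using GRP78 as sensor.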
# KCNH2 3.1 block: KCNH2 3.1 (human) potassium channel inhibition. U2OS KCNH2 3.1, thallium flux FluxOr; active compounds read low. activity change, % (tested at about 1.8 µM). 0.95% of 340,000 active;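 active = maximum activity change below -70%; inconclusive = maximum activity change from -70% to -50%; inactive = maximum activity change above -50%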;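 note: thallium influx rate constant from kinetic fluorescence after stimulation buffer; % is set by controls: 0 for no effect and ±100 for the full control effect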
#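 U2OS cells transduced with KCNH2 3.1 mutant virus (1.77 x 10^8 /mL, 4 h), plated overnight at 37 C, loaded 45 min with FluxOr dye plus Red40 quencher. Thallium flux rate constant from kinetic reads after stimulation buffer, normalised to controls.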
# KCNH2 WT inh: blocks the wildtype human KCNH2 potassium channel; Q12809; 0.37% of 340,000 active; U2OS, BacMam KCNH2, thallium flux FluxOr; active compounds read low; AID 720551; activity change, % at 1.84 µM;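 active = maximum activity change below -70%; inconclusive = maximum activity change between -70% and -50%; inactive = maximum activity change above -50%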; note: % is set by controls: 0 for no effect and ±100 for the full control effect
#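 U2OS cells were transduced with wild-type KCNH2 virus (2.03 x 10^8 / mL) for 4 h at room temperature, then cultured overnight at 37 C. Thallium flux was read with FluxOr dye. Rate constants were normalized to DMSO controls.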
# RXFP1 antagonist: antagonists of human relaxin receptor RXFP1; AID 1259400; activity change, negative = inhibition, % at 57.5 µM; Q9HBX9; HEK293-RXFP1, relaxin-stimulated cAMP HTRF, 30 min; active compounds read low; 0.59% of 350,000 active;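 active = activity change of -60% or lower, but not beyond a set lower limit; inconclusive = change between -60% and -40%, or beyond the set limit; inactive = change above -40%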; note: % is set by controls: 0 for no effect and ±100 for the full control effect
# * marks the source's active call; other numbers are inactive results; i = inactive; ? = inconclusive; . = not tested or not shown; ! = a repeat was not active; [ ] = another dose, or the depositor's remark. Unless noted, calls come from the whole dose curve; as a rule, active = well fitted curve in the direction sought with a large enough effect; inconclusive = small, poorly fitted or top-dose-only effect, or another doubt; inactive = no such curve, though single readings can be large; an effect the other way counts as inactive or inconclusive.
SMILES,RXFP1 agonist,PTHR1 ag,Glioma ERSR ind,KCNH2 3.1 block,KCNH2 WT inh,RXFP1 antagonist
O=C(CCc1ccccc1F)N1CCN(c2ccc(C(F)(F)F)cn2)CC1,-0.7%,-17.7%,-0.6%,5.3,6.1,-7.6
Cc1ccc2cccc(S(=O)(=O)N3CCN(c4cccc(Cl)c4)CC3)c2n1,1.6%,-17.5%,-4.0%,-39.9,-10.5,-6.5
O=C(CSc1nncn1-c1ccccc1)Nc1cc(F)ccc1F,-0.3%,i,-3.4%,10.0,-8.2,-4.1
O=C(CN(Cc1ccccc1)C(=O)CCC(=O)Nc1nccs1)NCc1ccco1,0.4%,-9.3%,-4.6%,11.5,0.4,-1.8
O=C(Nc1cccc(S(=O)(=O)N2CCCCCC2)c1)c1ccc2c(c1)OCO2,-1.8%,-22.9%,1.4%,-83.9*,-24.4,-3.3
CC(C)NC(=O)C1CCN(C2CCN(Cc3nc4ccccc4s3)CC2)CC1,0.4%,-16.7%,-4.7%,-118.1*,2.0,7.4
CCN(Cc1ccccc1)C(=O)C1CCN(Cc2ccc(SC)cc2)CC1,-1.5%,-76.9%,-0.1%,-94.2*,-114.5*,-2.9
C[C@H](NC(=O)c1nc[nH]c1C(=O)N[C@@H](Cc1ccccc1)C(=O)OC(C)(C)C)C(=O)OC(C)(C)C,1.0%,-70.4%,-2.8%,-22.8,-0.1,.
Cc1ccc(C(=O)N/C(=C\c2ccccc2)C(=O)NCCCn2ccnc2)cc1,-0.1%,i,-1.3%,-105.4*,-125.0*,-19.8
Cc1ccc(NC(=O)c2ccc(C)c(S(=O)(=O)N3CCCCCC3)c2)cc1,-0.5%,-29.7%,0.2%,.,.,.
C/C=C\C(=O)Nc1cccc(C2=NOC3(C2)C[C@@H](C(N)=O)N(C(=O)CCCCC)C3)c1 (stereo partly specified),16.1%,i,-0.7%,5.7,-84.6*,.
Nc1nn(-c2ccccc2)nc1C(=O)OCc1ccccc1,5.6%,-17.5%,1.8%,-9.4,-1.3,-23.0
COC(=O)c1ccc(CN2CCc3ccccc32)cc1,0.0%,i,1.3%,7.6,-48.8,-11.9
O=C(Nc1ccc(Oc2c(F)c(F)c(F)c(F)c2F)cc1)OC1CCN2Cc3ccccc3N=C12 (stereo unspecified),-0.4%,-27.6%,19.3%,-100.2*,-83.2*,-14.3
COc1ccc(-c2nc3n(n2)C(c2cccnc2)C(C(N)=O)=C(C)N3)cc1 (stereo unspecified),-0.2%,i,-4.3%,-10.4,-1.0,-5.6
COC(=O)c1c(N)sc(Cc2ccccc2)c1C,-0.8%,i,3.0%,-102.5*,1.2,-13.3
Cc1cc(C)n(C(=O)CNC(=O)c2ccc(C(C)(C)C)cc2)n1,-3.3%,-42.4%,0.6%,-4.7,-18.4,-115.8*
Cc1ccc(C(=O)Nc2cccc(O)c2)cc1S(=O)(=O)N1CCCCCC1,-1.2%,-23.5%,2.8%,15.9,0.6,-82.8*!
CCN(CC)c1ccc(S(=O)(=O)N2CCOCC2)cc1NC(=O)CSc1nncn1C,?,-34.7%,-6.1%,-5.0,-18.5,11.2
Cc1ccc(C(=O)N/C(=C\c2ccc(-c3cccc([N+](=O)[O-])c3)o2)C(=O)NCCCN(C)C)cc1,1.2%,i,-6.2%,-32.9,-19.0,-33.8
COc1ccccc1/C=C/C=c1\sc2nc(=O)c(Cc3ccccc3)nn2c1=O,3.4%,-33.0%,-4.3%,-162.8*,-140.0*,-3.2
O=C(COC(=O)/C=C/c1ccc(OC(F)F)cc1)Nc1cccc(S(=O)(=O)N2CCCC2)c1,1.2%,-9.4%,-2.5%,-84.5*,9.6,-22.8
CCCc1oc(C(=O)O)cc1CN1CCCC1,-1.1%,i,2.6%,-9.0,6.8,19.5
O=[N+]([O-])c1ccc(CN2CC(N3CCN(CCO)CC3)CS2(=O)=O)cc1 (stereo unspecified),.,-18.4%,-0.9%,-2.3,-1.3,5.3
COC(=O)c1ccc(Cn2cnc3c(cnn3-c3ccc(Cl)cc3)c2=O)o1,1.6%,-31.9%,1.3%,-74.7*,-7.5,-4.4
SMILES,RXFP1 agonist,PTHR1 ag,Glioma ERSR ind,KCNH2 3.1 block,KCNH2 WT inh,RXFP1 antagonist
Cn1c(C(=O)N2CCN(c3ccc([N+](=O)[O-])cc3)CC2)cc2c(=O)[nH]c3ccccc3c21,6.1%,-3.5%,-5.9%,-95.7*,-71.3*,-1.9
O=C(Nc1ccccc1N1CCN(C(=O)c2ccccc2)CC1)c1cccc(Cl)c1,1.9%,i,-4.3%,-28.8,6.3,-2.3
C(=N\Nc1nc(Nc2ccccc2)nc(Nc2ccccc2)n1)/c1ccncc1,-1.0%,-8.2%,-2.4%,-8.5,2.1,-60.9*
CC1CCN(S(=O)(=O)c2ccc3c(c2)N(CC(=O)NCCN2C(C)CCCC2C)C(=O)CS3)CC1 (stereo unspecified),2.7%,i,0.8%,-23.1,-75.7*,-3.1
CC1=CC(C)(C)NC(=S)N1c1ccc(C)cc1C,0.2%,i,-1.8%,9.9,-101.4*,11.5
Cc1cc2nc(C3CCN(CC4COc5ccccc5O4)CC3)[nH]c2cc1C (stereo unspecified),1.3%,i,-2.6%,-78.7*,-72.8*,.
Cc1ccc(C(=O)C2=C(O)C(=O)N(CCCn3ccnc3)C2c2ccc(OC(C)C)cc2)o1 (stereo unspecified),15.8µM*,-2.3%[57.5 µM],4.1%,-4.7,-5.3,20.3
Cc1cc(C(=O)N/N=C/c2cccc(OC(=O)c3cccc(Br)c3)c2)n[nH]1,0.5%,19.5%,-4.9%,-190.6*,-151.2*,-3.0
COc1ccc(CN2CCC(CO)(Cc3cccc(C(F)(F)F)c3)CC2)cc1Cn1cccn1,-0.9%,-85.6%,-4.1%,-83.5*,-26.4,-0.3
CC(C)(C)c1ccc(NC(=O)c2cc(C3CCCN(C(=O)CCc4ccccc4)C3)on2)cc1 (stereo unspecified),.,-45.3%,3.9%,.,.,.
CCn1c(SCC(=O)c2ccc3c(c2)OCCO3)nnc1-c1ccco1,1.5%,i,-1.5%,-2.2,11.2,-5.8
COc1ccc(N(Cc2cccs2)C(=O)COc2cc(C)c(Cl)c(C)c2)cc1,-1.8%,-69.4%,-5.1%,.,.,-69.2*
COc1cccc(C2c3[nH]c4ccccc4c3C[C@H]3C(=O)N(CCCOC(C)C)CC(=O)N23)c1 (stereo partly specified),-0.4%,i,-1.8%,-156.3*,3.6,-0.2
CN1CCN(c2ccccc2NC(=O)c2ccc(N3CCCC3)c([N+](=O)[O-])c2)CC1,0.4%,i,-1.9%,-1.5,5.7,-11.7
Cc1ccc(/C(O)=C2/C(=O)C(=O)N(c3ccccn3)C2c2ccc([N+](=O)[O-])cc2)cc1 (stereo unspecified),1.7%,-16.8%,-3.5%,-1.1,-12.1,4.3
N#CC1=C(N)Oc2cc(O)c(C=Nc3ccccc3)cc2C1c1ccccc1 (stereo unspecified),2.6%,-5.0%,-7.1%,1.9,2.9,3.1
COC(=O)c1sc(NC(=S)NNC(=O)c2c(Br)c(C)nn2C)c(C(=O)OC)c1C,25.1µM*,-95.0%,-1.8%,-6.8,-7.1,30.7
NC(=O)[C@H]1CC2(CC(c3cccc(NC(=O)COc4ccc(Cl)cc4)c3)=NO2)CN1C(=O)c1ccc(Cl)cc1 (stereo partly specified),-1.1%,-63.7%,-2.0%,-91.0*,-43.5,.
Cc1cccc(C)c1NC(=O)c1nc(S(=O)(=O)Cc2ccccc2)ncc1Cl,-1.6%,-19.7%,-18.7%,-3.8,-8.6,-70.5*
CC1CCc2c(sc(NC(=O)c3ccccc3C(=O)O)c2C#N)C1 (stereo unspecified),0.4%,-28.6%,1.6%,10.3,3.7,-8.3
